This note sets out measurements from publication PMC7862700, “An all-to-all approach to the identification of sequence-specific readers for epigenetic DNA modifications on cytosine”.

Common to all, as to assay: DAPPL (digital affinity profiling via proximity ligation, sequencing); 10 mM Tris-HCl pH 7.5, 50 mM NaCl, 1 mM DTT, 4% glycerol, room temperature, 30 min; GST-TFs on glutathione beads, 16-mer random dsDNA library, 0.1% formaldehyde crosslink after washing; high values mean tight binding
Assay [1] has as its target T1, FLI1 (Homo sapiens, UniProt Q01543 1-452).
T1 sequence: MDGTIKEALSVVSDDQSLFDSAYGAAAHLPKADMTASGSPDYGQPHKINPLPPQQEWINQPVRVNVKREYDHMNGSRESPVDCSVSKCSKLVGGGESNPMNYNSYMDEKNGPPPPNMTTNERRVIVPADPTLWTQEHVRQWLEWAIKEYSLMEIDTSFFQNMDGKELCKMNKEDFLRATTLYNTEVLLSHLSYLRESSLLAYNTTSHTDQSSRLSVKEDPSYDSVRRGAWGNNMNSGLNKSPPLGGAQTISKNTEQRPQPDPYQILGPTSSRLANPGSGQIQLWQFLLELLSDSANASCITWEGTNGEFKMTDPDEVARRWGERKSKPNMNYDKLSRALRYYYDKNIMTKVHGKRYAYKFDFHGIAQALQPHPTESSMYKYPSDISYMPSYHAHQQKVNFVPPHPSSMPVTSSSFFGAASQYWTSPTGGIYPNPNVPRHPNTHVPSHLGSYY
To be noted: protein: recombinant; tags: N-terminal GST; dsDNA, one strand shown. The gist of the method:
(§1)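 The binding signal reported is, for every hexamer, its read frequency for a factor over its read frequency for the tag-only sample. Reads came from pools of yeast-expressed, GST-fused human transcription factors on glutathione beads, barcoded with DNA and mixed with that sample, which were incubated with 200 nmole of a random double-stranded 16-mer DNA library in Tris/NaCl/DTT/glycerol buffer at room temperature for 30 min. After washing, the pools were crosslinked with 0.1% formaldehyde, proximity-ligated with BsaI/T4 ligase for 1 h at 37 °C, PCR-amplified and sequenced on an Illumina NextSeq500.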

Assay [2] deals with T2, ELK1 (Homo sapiens, UniProt P19419 1-428).
T2 sequence: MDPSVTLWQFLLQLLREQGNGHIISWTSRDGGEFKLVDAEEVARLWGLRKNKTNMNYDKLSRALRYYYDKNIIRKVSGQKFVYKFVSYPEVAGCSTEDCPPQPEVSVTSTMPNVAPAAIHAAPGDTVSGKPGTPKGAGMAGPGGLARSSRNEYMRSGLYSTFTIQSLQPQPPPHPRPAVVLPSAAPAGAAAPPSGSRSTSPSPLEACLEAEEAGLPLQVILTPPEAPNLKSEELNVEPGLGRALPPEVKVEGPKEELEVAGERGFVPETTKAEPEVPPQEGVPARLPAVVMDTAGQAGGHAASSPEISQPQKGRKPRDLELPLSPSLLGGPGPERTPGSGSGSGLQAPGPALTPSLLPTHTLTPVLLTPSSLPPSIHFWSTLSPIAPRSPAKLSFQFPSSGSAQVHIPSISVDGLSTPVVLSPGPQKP
As to conditions: protein: recombinant; tags: N-terminal GST; dsDNA, one strand shown. The gist of the method:
as §1

The target of assay [3] is T3, GABPA (Homo sapiens, UniProt Q06546 1-454).
T3 sequence: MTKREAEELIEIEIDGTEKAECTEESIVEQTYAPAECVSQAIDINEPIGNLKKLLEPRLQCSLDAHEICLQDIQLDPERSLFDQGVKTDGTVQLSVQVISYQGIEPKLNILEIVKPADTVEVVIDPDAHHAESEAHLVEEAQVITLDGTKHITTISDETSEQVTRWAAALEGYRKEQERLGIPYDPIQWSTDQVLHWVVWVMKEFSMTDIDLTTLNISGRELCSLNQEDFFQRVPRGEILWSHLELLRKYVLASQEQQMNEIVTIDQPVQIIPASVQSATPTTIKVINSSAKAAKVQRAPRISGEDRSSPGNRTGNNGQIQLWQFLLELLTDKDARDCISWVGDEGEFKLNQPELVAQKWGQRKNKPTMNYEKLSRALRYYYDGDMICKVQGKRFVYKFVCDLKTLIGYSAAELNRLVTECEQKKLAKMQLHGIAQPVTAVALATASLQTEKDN
To be noted: protein: recombinant; tags: N-terminal GST; dsDNA, one strand shown. The gist of the method: as §1

The target in assay [4] is T4, ERG (Homo sapiens, UniProt P11308 1-479).
T4 sequence: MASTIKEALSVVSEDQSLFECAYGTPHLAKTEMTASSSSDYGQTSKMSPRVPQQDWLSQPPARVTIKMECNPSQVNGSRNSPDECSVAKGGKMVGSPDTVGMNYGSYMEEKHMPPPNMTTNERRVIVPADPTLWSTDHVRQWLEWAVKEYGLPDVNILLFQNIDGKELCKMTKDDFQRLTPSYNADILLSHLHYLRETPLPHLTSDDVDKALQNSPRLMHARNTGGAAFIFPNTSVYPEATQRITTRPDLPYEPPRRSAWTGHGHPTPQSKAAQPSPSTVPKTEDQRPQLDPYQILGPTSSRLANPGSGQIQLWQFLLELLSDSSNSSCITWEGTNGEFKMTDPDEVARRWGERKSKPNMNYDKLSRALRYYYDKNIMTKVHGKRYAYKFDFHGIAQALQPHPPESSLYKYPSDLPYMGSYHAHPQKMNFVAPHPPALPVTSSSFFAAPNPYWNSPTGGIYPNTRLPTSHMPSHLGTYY
To be noted: protein: recombinant; tags: N-terminal GST; dsDNA, one strand shown. The gist of the method:
as §1

Assay [5] has as its target ELF1 (Homo sapiens, UniProt P32519 1-619). To be noted: protein: recombinant; tags: N-terminal GST; dsDNA, one strand shown. The gist of the method:
as §1

Assay [6] deals with T5, EHF (Homo sapiens, UniProt Q9NZC4 1-300).
T5 sequence: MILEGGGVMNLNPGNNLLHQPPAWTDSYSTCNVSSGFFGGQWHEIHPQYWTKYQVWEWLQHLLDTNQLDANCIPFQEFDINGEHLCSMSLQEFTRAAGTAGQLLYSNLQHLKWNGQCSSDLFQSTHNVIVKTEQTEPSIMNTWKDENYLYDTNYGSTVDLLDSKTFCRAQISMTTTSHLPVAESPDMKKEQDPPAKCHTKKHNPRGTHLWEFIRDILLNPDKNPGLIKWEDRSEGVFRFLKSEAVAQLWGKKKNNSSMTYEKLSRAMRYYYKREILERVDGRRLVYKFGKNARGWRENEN
As to conditions: protein: recombinant; tags: N-terminal GST; dsDNA, one strand shown. In outline: as §1

Assay [7] has as its target SPI1 (Homo sapiens, UniProt P17947 1-270). As to conditions: protein: recombinant; tags: N-terminal GST; dsDNA, one strand shown. The gist of the method: as §1
The target of assay [8] is SPIB (Homo sapiens, UniProt Q01892 1-262). To be noted: protein: recombinant; tags: N-terminal GST; dsDNA, one strand shown. The gist of the method:
as §1

Assay [9] deals with T6, ELK3 (Homo sapiens, UniProt P41970 1-407).
T6 sequence: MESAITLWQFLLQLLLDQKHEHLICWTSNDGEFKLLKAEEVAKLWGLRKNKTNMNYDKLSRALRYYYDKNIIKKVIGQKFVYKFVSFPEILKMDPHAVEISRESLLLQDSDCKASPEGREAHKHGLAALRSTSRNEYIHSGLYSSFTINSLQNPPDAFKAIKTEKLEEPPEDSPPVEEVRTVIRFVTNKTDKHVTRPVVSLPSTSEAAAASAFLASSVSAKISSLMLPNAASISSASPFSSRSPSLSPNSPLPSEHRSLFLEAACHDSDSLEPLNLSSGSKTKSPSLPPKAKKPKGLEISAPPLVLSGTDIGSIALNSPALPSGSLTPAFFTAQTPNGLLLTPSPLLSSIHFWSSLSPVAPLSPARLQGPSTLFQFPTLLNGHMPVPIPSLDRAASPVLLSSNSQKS
To be noted: protein: recombinant; tags: N-terminal GST; dsDNA, one strand shown. The gist of the method: as §1

Assay [10] deals with T7, FEV (Homo sapiens, UniProt Q99581 1-238).
T7 sequence: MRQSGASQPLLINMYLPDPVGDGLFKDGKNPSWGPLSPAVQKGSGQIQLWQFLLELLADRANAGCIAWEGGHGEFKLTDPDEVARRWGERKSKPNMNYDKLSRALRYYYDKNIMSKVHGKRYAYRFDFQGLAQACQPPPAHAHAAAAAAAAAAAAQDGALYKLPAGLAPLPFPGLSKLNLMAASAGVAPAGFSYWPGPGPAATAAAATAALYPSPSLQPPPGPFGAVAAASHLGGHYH
To be noted: protein: recombinant; tags: N-terminal GST; dsDNA, one strand shown. In outline:
as §1

Assay [11] has as its target ETV5 (Homo sapiens, UniProt P41161 1-510). As to conditions: protein: recombinant; tags: N-terminal GST; dsDNA, one strand shown. The gist of the method: as §1
The target of assay [12] is HSF1 (Homo sapiens, UniProt Q00613 1-529). As to conditions: protein: recombinant; tags: N-terminal GST; chain copies: 3; dsDNA, one strand shown. In outline:
as §1

The target of assay [13] is T8, SPIC (Homo sapiens, UniProt Q8N5J4 1-248).
T8 sequence: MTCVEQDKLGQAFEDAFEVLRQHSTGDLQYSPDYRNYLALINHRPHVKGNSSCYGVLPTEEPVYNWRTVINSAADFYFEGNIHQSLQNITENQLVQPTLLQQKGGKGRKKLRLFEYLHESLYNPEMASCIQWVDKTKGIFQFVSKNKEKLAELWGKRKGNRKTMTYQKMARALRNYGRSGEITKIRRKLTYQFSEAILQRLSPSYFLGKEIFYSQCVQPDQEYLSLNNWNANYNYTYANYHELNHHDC
To be noted: protein: recombinant; tags: N-terminal GST; dsDNA, one strand shown. The gist of the method:
as §1

Assay [14] deals with ELF4 (Homo sapiens, UniProt Q99607 1-663). As to conditions: protein: recombinant; tags: N-terminal GST; dsDNA, one strand shown. The gist of the method:
as §1

For assay [15], the target named is T9, ELK4 (Homo sapiens, UniProt P28324-2 1-405).
T9 sequence: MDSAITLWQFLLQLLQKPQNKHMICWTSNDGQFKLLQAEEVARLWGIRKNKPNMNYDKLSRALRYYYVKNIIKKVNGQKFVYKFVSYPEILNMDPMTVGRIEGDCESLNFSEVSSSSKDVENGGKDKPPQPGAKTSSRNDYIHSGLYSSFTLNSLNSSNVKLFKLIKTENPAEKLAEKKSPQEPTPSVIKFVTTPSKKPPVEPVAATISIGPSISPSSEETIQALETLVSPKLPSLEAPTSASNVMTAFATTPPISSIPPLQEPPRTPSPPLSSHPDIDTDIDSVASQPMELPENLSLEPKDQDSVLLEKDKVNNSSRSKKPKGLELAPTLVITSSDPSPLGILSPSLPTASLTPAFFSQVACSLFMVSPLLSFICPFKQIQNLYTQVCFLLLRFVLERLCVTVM
As to conditions: protein: recombinant; tags: N-terminal GST; dsDNA, one strand shown. In outline:
as §1

Assay [16] addresses T10, ETV2 (Homo sapiens, UniProt O00321 1-342).
T10 sequence: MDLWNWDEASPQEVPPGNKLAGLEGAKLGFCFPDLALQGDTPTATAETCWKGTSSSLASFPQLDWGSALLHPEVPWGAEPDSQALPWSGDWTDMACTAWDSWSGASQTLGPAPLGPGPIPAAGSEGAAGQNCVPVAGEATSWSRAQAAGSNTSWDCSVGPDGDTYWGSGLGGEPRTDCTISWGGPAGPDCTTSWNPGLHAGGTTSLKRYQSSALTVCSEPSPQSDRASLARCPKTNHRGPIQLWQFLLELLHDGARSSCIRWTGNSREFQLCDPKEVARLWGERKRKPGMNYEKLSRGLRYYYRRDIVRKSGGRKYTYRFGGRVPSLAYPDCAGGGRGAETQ
As to conditions: protein: recombinant; tags: N-terminal GST; dsDNA, one strand shown. The gist of the method:
as §1

Assay [17] has as its target CRX (Homo sapiens, UniProt O43186 1-299). To be noted: protein: recombinant; tags: N-terminal GST; dsDNA, one strand shown. In outline:
as §1

The target in assay [18] is ETV1 (Homo sapiens, UniProt P50549 1-477). As to conditions: protein: recombinant; tags: N-terminal GST; dsDNA, one strand shown. The gist of the method:
as §1

Chain of ELF4 (Q99607 whole entry): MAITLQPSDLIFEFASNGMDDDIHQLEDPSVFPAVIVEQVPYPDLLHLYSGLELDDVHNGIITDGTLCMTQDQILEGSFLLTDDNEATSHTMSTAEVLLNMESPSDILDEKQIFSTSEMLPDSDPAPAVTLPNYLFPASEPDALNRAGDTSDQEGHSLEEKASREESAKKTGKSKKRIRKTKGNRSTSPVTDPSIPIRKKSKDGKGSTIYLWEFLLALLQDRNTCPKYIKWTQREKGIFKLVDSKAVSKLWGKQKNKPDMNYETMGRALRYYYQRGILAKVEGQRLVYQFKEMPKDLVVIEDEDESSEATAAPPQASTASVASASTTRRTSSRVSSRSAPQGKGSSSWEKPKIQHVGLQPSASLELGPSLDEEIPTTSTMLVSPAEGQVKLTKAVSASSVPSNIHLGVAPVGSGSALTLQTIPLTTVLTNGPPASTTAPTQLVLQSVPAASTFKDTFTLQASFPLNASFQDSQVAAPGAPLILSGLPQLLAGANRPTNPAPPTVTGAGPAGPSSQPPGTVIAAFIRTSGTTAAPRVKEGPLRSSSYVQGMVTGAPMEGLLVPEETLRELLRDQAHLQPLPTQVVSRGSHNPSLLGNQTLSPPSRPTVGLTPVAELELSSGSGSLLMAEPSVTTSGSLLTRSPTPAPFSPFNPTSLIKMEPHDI
Chain of ETV5 (P41161 whole entry): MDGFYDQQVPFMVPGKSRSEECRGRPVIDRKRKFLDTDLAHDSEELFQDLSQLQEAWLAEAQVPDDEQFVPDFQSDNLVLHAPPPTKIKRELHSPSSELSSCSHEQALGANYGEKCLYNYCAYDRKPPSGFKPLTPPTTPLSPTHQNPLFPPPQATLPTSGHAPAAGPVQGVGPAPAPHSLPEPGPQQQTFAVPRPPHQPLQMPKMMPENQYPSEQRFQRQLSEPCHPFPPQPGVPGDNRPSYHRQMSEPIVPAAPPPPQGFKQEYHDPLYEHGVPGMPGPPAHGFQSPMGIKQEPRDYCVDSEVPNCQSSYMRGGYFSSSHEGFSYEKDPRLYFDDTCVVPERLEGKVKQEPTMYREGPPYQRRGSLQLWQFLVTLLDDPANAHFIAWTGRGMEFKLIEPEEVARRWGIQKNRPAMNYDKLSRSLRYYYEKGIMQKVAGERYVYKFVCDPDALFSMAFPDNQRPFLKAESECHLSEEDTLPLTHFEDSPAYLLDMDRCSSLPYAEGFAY
Chain of HSF1 (Q00613 whole entry): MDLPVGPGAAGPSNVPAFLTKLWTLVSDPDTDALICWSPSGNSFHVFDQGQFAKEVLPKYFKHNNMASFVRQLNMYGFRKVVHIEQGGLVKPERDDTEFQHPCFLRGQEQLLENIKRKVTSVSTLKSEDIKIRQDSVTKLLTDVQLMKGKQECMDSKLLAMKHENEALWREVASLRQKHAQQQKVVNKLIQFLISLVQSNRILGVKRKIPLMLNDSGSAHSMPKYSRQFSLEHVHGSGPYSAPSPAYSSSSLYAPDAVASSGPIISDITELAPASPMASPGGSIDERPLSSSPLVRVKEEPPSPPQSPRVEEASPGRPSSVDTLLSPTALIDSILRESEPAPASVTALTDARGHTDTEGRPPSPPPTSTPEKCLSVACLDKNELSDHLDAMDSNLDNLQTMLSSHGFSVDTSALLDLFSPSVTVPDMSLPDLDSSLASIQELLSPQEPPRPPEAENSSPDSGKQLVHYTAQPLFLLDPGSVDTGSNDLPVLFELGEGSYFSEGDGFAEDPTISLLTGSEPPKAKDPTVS
Chain of ETV1 (P50549 whole entry): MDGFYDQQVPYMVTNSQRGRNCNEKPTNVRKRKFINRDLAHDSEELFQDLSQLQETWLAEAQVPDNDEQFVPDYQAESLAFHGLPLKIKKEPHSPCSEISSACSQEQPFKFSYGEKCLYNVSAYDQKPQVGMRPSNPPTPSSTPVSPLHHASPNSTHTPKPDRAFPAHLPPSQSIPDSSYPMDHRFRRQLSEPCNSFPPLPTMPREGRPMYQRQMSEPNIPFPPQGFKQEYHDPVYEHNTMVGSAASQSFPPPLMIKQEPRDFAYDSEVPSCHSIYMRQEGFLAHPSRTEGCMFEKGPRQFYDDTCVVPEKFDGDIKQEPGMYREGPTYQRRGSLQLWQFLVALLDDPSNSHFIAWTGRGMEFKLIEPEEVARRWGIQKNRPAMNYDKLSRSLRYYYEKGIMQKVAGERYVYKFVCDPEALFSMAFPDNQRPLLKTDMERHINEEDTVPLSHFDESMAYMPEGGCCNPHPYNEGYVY
Chain of SPIB (Q01892 whole entry): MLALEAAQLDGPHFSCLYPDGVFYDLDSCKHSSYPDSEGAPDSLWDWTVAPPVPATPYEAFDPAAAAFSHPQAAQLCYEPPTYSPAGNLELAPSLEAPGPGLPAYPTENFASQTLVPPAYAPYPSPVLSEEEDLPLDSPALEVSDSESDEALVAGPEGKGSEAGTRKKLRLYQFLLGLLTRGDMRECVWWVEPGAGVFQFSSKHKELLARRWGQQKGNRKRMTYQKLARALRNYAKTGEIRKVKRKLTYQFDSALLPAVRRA
Chain of ELF1 (P32519 whole entry): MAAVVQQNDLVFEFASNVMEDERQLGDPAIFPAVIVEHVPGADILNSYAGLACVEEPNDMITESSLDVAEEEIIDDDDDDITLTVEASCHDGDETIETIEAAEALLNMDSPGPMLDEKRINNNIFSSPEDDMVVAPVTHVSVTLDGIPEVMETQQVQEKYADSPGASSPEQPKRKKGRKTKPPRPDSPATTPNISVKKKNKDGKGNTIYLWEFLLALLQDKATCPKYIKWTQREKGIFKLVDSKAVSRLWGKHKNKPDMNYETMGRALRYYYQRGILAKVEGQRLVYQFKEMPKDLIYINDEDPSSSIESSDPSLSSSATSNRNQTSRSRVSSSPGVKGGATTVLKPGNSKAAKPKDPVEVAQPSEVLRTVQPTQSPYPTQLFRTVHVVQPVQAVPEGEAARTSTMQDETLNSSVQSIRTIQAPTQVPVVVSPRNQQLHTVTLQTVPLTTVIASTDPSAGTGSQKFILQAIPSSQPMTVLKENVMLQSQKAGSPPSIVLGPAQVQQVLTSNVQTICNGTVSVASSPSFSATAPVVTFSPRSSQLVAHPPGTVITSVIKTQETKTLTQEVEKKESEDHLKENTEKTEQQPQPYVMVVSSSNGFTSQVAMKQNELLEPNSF
Chain of CRX (O43186 whole entry): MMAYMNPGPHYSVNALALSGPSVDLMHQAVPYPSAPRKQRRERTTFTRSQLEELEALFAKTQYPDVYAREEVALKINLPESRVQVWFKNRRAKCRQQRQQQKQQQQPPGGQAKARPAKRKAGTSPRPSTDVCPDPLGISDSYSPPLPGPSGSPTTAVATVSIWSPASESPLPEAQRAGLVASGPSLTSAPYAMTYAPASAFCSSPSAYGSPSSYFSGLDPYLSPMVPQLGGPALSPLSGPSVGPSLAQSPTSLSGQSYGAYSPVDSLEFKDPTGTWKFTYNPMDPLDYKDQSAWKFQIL

On to AAGCAC, for which the binding signal in [1] was 1.14 fold enrichment (6-mer frequency, TF over GST control); in assay [2], 1.14 fold enrichment (6-mer frequency, TF over GST control); in assay [3] it was 1.15 fold enrichment (6-mer frequency, TF over GST control); in assay [4], 1.19 fold enrichment (6-mer frequency, TF over GST control); in [5], 1.18 fold enrichment (6-mer frequency, TF over GST control); in [6], 1.07 fold enrichment (6-mer frequency, TF over GST control). For the same sequence, the binding signal in assay [7] was 1.18 fold enrichment (6-mer frequency, TF over GST control); in assay [8], 1.18 fold enrichment (6-mer frequency, TF over GST control); in assay [9], 1.31 fold enrichment (6-mer frequency, TF over GST control); in assay [10] it was 1.23 fold enrichment (6-mer frequency, TF over GST control); in assay [11] it was 1.12 fold enrichment (6-mer frequency, TF over GST control); in [12] it was 1.04 fold enrichment (6-mer frequency, TF over GST control). The binding signal is 1.09 fold enrichment (6-mer frequency, TF over GST control) in assay [13]; 1.2 fold enrichment (6-mer frequency, TF over GST control) in [14]; 1.12 fold enrichment (6-mer frequency, TF over GST control) in [15]; 1.22 fold enrichment (6-mer frequency, TF over GST control) in assay [16]; 1.09 fold enrichment (6-mer frequency, TF over GST control) in [17]; 1.14 fold enrichment (6-mer frequency, TF over GST control) in assay [18].
